GLP1R ag – activates the human GLP-1 receptor; P43220; HEK293 GLP-1R CRE-luciferase, luminescence, 4-6 h; cells express a hypersensitive GLP-1R form; Potency, µM (top dose mostly 45.6 µM), for the others: at the top dose activation, usual class: activators; 380,000 compounds, 0.007% hits; also: % of control where 0% means no effect
Target sequence (P43220 whole entry, looked up): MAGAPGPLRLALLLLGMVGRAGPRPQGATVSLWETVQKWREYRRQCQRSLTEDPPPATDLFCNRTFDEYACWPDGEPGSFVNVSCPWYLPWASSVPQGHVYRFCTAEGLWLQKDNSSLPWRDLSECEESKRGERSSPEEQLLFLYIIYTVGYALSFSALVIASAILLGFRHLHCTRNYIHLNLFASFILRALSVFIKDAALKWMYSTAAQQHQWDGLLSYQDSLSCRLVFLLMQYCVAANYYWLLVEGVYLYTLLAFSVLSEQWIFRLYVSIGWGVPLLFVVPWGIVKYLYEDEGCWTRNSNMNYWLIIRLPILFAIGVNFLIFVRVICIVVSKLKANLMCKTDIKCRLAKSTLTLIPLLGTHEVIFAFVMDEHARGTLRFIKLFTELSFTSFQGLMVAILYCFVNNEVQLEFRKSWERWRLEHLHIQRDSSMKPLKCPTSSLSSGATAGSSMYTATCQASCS
HepG2 tox – HepG2 cytotoxicity, counter-screen for TGF-b inhibitors. AID 588856. 410,000 compounds, 0.76% hits. HepG2 CAGA-GFP viability, ATP luminescence, 18 h. Potency, µM (top dose mostly 46.1 µM), inactives show at the highest dose activity change, negative = cytotoxicity, hits mostly cytotoxic
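HepG2 CAGA-GFP cells (1000/well, DMEM with 1% FBS) received compound, then TGF-beta at 500 pg/mL final, and were incubated 18 hours at 37 degrees C. Viability was read by CellTiter-Glo luminescence. Media-only wells were set as complete cell-killing and DMSO as no toxicity.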
TGFb inhibitor – blocks TGF-b signaling | HepG2 CAGA-GFP TGF-b/SMAD3 reporter, GFP fluorescence, 18 h; TGF-beta stimulated, 500 pg/mL final | Potency, µM (series often up to 46.1 µM), for inactives: top-dose activity, negative = inhibition, usual class: inhibitors | 410,000 compounds, 1.2% hits; also: % is scaled to controls: 0 for no effect and ±100 for the full control effect; nearly all actives have a fitted effect of over 65% in size
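Inhibition of TGF-beta-driven CAGA-GFP reporter expression in HEPG2 cells is measured by cellular GFP fluorescence after 18 h stimulation with 500 pg/mL recombinant TGF-beta in 1% FBS medium at 37 degrees C.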
ATXN viability – cell viability loss in ATXN counter-screen | 400,000 compounds, 0.49% hits | Potency, µM (doses to about 56.7 µM), most hits filed as cytotoxic | AID 651635 | S2 cells (HEK-293 line with an ATXN2-luciferase reporter) viability, CellTiter-Fluor protease fluorescence, 24 h; also: nearly all actives have a fitted effect of over 40% in size
ATXN2 expr inh – reduces ATXN2 reporter expression in HEK-293 cells; HEK-293 ATXN2-luciferase reporter, luminescence, 24 h; Potency, µM (doses to about 57 µM), for the others: at the top dose activity change, negative = inhibition, actives largely listed as inhibitors; 360,000 compounds, 0.72% hits; AID 1745845; also: % is scaled to controls: 0 for no effect and ±100 for the full control effect; nearly all actives have a fitted effect of over 55% in size
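ATXN2-luciferase reporter cells (luciferase flanked by upstream and downstream ATXN2 gene portions) were treated 24 h at 37 °C with compounds at up to 57 uM. SteadyGlo luminescence gave expression; GF-AFC fluorescence gave viability.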
GLP1R inv ag – acts as inverse agonist at human GLP-1 receptor; 410,000 compounds, 1.6% hits; HEK293 GLP-1R CRE-luciferase, luminescence, 24 h; GLP-1R form is constitutively active; P43220; Potency, µM (titrated, usually from 38.3 µM), without a hit: at the top dose activity change, negative = inhibition, usual class: inhibitors; also: % is scaled to controls: 0 for no effect and ±100 for the full control effect; nearly all actives have a fitted effect of over 55% in size
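Constitutively active GLP-1R drives a cAMP-responsive luciferase in stably transfected HEK293 cells; test compounds are added after overnight (12 h) attachment and left 24 hr, and signal loss in luminescence marks inhibition.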
An asterisk follows results filed as active; i = inactive; ? = inconclusive; . = no result given; [ ] = dose if it differs, or a comment. Sampled rows, rich in hits. Any-hit rate of the full collection: about 3.7%. Calls follow the shape of the dose curve; as a rule, active = well fitted curve in the direction sought with a large enough effect; inconclusive = small, poorly fitted or top-dose-only effect, or another doubt; inactive = no such curve, though single readings can be large; an effect the other way counts as inactive or inconclusive. Potency is read from the fitted curve at half-maximal effect.

SMILES | GLP1R ag | HepG2 tox | TGFb inhibitor | ATXN viability | ATXN2 expr inh | GLP1R inv ag
Cc1ccccc1C(=O)NC(C)c1nnc2n1CCN(Cc1ccc(F)cc1)CC2 (stereo not drawn) | . | . | . | i | . | .
O=C1CC(N2CCSCC2)C(=O)N1c1cccc(Cl)c1 (stereo not drawn) | 5% | -3% | 1% | i | -15% | 3%
O=c1[nH]ncc(N2CCN(C(c3ccccc3)c3ccccc3)CC2)c1Cl | -1% | -11% | -11% | i | -2% | 13µM*
CCOC(=O)CN1C(=O)c2cccnc2Oc2ccccc21 | . | -23% | . | . | . | 11%
Cc1[nH]n(C(N)=S)c(=O)c1N=Nc1ccc2ccccc2c1 | 3% | -21% | 1% | i | 23%[11.3 µM] | ?
O=C(COc1ccc(/C=N/NS(=O)(=O)c2ccccc2)cc1)Nc1cccc(Cl)c1 | 0% | -9% | ? | ? | 3% | 10µM*
CCN(CC)S(=O)(=O)c1cccc(C(=O)N/N=C(\C)c2ccc(O)cc2O)c1 | 5% | -29% | 21% | . | 2.4µM* | -22%[0.307 µM]
Cn1nc(C(F)(F)F)c(-c2ccc(Br)cc2)c1NC(=O)c1ccco1 | -5% | -50% | ? | i | -32% | 7.1µM*
Cc1cccc(-c2[nH]c(C(C)(C)C)nc2-c2ccc3nccnc3c2)n1 | . | . | . | . | 27µM* | .
Cc1noc(/C=C/c2cccs2)c1S(=O)(=O)N1CCC(C(=O)Nc2ccc(F)c(Cl)c2)CC1 | . | -24% | 6.3µM* | . | . | ?
CCn1nc(-c2ccccc2)c(-c2ccccc2)c(C(=O)Nc2nc(C)c(C(C)=O)s2)c1=O | . | -3% | 0% | . | . | 4.5µM*
Cc1ccnc2cc(Cl)c(Cl)cc12 | . | 0% | -1% | . | . | .
O=[N+]([O-])c1cc(S(=O)(=O)Oc2ccccc2)ccc1Cl | -24% | 8.9µM* | ? | i | 11% | ?
Clc1ccc(-c2nc3ccccn3c2CN2CCCCC2)cc1 | 9% | 2% | -6% | ? | . | 10µM*
CCN1CSC(=S)N(Cc2ccccc2)C1 | -1% | -11% | -19% | i | -6% | ?
COc1ccc(-c2cc(C3C4C=CCC(C)C4C(=O)N3Cc3ccccc3)ccc2F)cc1OC (stereo not drawn) | . | 5% | -22% | . | . | .
Cc1ccc(C(=O)Nc2cccc(C(F)(F)F)c2)cc1Nc1ccccn1 | 17% | -2% | -1% | 32µM* | ? | ?
O=S(=O)(Nc1ccc(O)c2ccccc12)c1ccc(F)cc1 | -1% | 5µM* | ? | ? | 32µM* | 23%
Cc1ccc(NC(=O)C2CCN(S(=O)(=O)c3c(C)noc3/C=C/c3cccs3)CC2)cc1F | . | -26% | ? | . | . | ?
N#C/C(=C\c1ccc(O)c([N+](=O)[O-])c1)c1nc2ccccc2s1 | 1% | -32% | 13µM* | ? | -31% | -29%
CC1(C)Cc2c(c(N3CCOCC3)nc3sc(C(=O)Nc4ccc(Cl)cc4)c(N)c23)CO1 | 12% | -6% | -7% | i | -10% | 11%
NCC12CC3CC(C1)CC(c1ccc(Br)cc1)(C3)C2 | -4% | 13µM* | ? | . | . | ?
COc1cc(Cl)cc(/C=N\NC(=O)c2ccc3c(c2)OCO3)c1O | -3% | -27% | 11µM* | . | . | ?

Bioassay records (PubChem)
